Records with an inconclusive call do not appear. Unmarked numbers belong to inactive results. Activity calls are given as the source filed them. Unless noted, calls follow the shape of the dose curve; as a rule, active = well fitted curve in the direction sought with a large enough effect; inconclusive = small, poorly fitted or top-dose-only effect, or another doubt; inactive = no such curve, though single readings can be large; an effect the other way counts as inactive or inconclusive. Where a SMILES comes first, the peptide text is derived from it. [ ]: non-standard residue; d: D form. ξ: configuration not given here. ξLac(3-iPr) = CC(C)CC(O)C(=O)O; NMeV = CN[CH](C(=O)O)C(C)C; NMeA = CN[CH](C)C(=O)O; βAla = NCCC(=O)O

A short description of test [1]: Primary qHTS for inhibitors of nuclear receptor binding SET domain protein 2 (NSD2) in an isogenic RCH-ACV NSD2 p.E1099K mutant (9B) (AID 1645876). Also: nearly all actives have a fitted effect of over 70% in size. Also: potency is read from the fitted curve at half-maximal effect. As to activity change, negative = viability loss: % is scaled to controls: 0 for no effect and ±100 for the full control effect. In general terms: qHTS replaces the single test concentration by a dilution series.
A short description of test [2]: Primary qHTS for inhibitors of nuclear receptor binding SET domain protein 2 (NSD2) in an RCH-ACV wild type WT cells (2C) (AID 1645877). Also: nearly all actives have a fitted effect of over 70% in size. Also: potency is read from the fitted curve at half-maximal effect.
In another test the test system is HEK293. The experiment in a line: Cytotoxic Profiling of Annotated Libraries Using Quantitative High-Throughput Screening (AID 1296008). Also: nearly all actives have a fitted effect of over 60% in size. Also: potency is read from the fitted curve at half-maximal effect. The settings on record: Five cell lines viability, CellTiter-Glo ATP luminescence, 48-72 h; max response: hits give low values. A digest of the protocol:
(§1)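 Cells exposed to compounds for 48 or 72 hr at 37 degrees Celsius. Viability read as ATP-coupled luminescence with CellTiter-Glo after 10 min at room temperature.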
(In general: In ATP-based viability assays light output follows the ATP content of the culture.)

The subject of the next test is SKOV3. The experiment in a line: Primary qHTS to identify gynecologic anti-cancer compounds using libraries of approved drugs and bioactive compounds (AID 1345084). Also: nearly all actives have a fitted effect of over 55% in size. Also: potency is read from the fitted curve at half-maximal effect. As to activity change, negative = cytotoxicity: % is scaled to controls: 0 for no effect and ±100 for the full control effect. The conditions noted are these: Gynecologic cancer cell panel viability, ATPlite luminescence, 48 h; series mostly up to 57.5 µM. In short, it runs like this: (§2)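 Luminescence from the ATPlite ATP-monitoring reagent indicates viable cell number; lower signal means cytotoxicity. Cells received compound 16 h after seeding and were exposed for 48 h across five concentrations.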

A short description of test [3]: P-glycoprotein substrates identified in KB-8-5-11 adenocarcinoma cell line, qHTS therapeutic library screen (AID 1346987). Also: nearly all actives have a fitted effect of over 65% in size. Also: potency is read from the fitted curve at half-maximal effect. As to activity change, negative = cytotoxicity: % is scaled to controls: 0 for no effect and ±100 for the full control effect. In short, it runs like this: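 Compounds are pinned in dose-response onto KB-8-5-11 cells (500 cells/well, colchicine-free medium) and left 72 h at 37 degree C. CellTiter-Glo luminescence then yields AC50 values.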
For test [4], the system named is Zika virus NS2B-NS3 protease (unlinked complex). The experiment in a line: Primary screen GU Rhodamine qHTS for Zika virus inhibitors: Unlinked NS2B-NS3 protease assay (AID 1347159). Also: % is scaled to controls: 0 for no effect and ±100 for the full control effect; nearly all actives have a fitted effect of over 60% in size. A digest of the protocol: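 Percent inhibition came from the 15-min rise in Rhodamine110 fluorescence (1.5 microM substrate, ~15% conversion), normalized to no-inhibitor and no-enzyme wells and Hill-fitted. Unlinked protease, 25 nM, pH 8.0 Tris buffer; compounds up to 114 microM, 15-min preincubation.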

In a further test the test system is HeLa. Nature of the test: Primary qHTS to identify gynecologic anti-cancer compounds using libraries of approved drugs and bioactive compounds (AID 1345084). Also: nearly all actives have a fitted effect of over 55% in size. Also: potency is read from the fitted curve at half-maximal effect. As to activity change, negative = cytotoxicity: % is scaled to controls: 0 for no effect and ±100 for the full control effect. The conditions noted are these: Gynecologic cancer cell panel viability, ATPlite luminescence, 48 h; series mostly up to 57.5 µM. In short, it runs like this:
as §2

Test [5] concerns the target Cytochrome P450 2D6 (Homo sapiens) (UniProt P10635). The experiment in a line: Cytochrome P450 family 2 subfamily D member 6 (CYP2D6) small molecule antagonists: luciferase biochemical (cell-free) qHTS assay (AID 1645840; active = well fitted curve in the direction sought with a large enough effect in the repeat runs; an effect the other way counts as inactive or inconclusive; also: nearly all actives have a fitted effect of over 55% in size; also: potency is read from the fitted curve at half-maximal effect). In short, it runs like this:
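P450-Glo CYP2D6 system: proluciferin substrate converted by enzyme to luciferin, read by luminescence proportional to activity. Enzyme-substrate mix with compound 10 min at room temperature, then NADPH regeneration 1 h before detection reagent.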

Test [6] concerns the target Cytochrome P450 2C9 (Homo sapiens) (UniProt P11712). The experiment in a line: Cytochrome P450 family 2 subfamily C member 9 (CYP2C9) small molecule antagonists: luciferase biochemical (cell-free) qHTS assay (AID 1645842; active = well fitted curve in the direction sought with a large enough effect in the repeat runs; an effect the other way counts as inactive or inconclusive; also: potency is read from the fitted curve at half-maximal effect; nearly all actives have a fitted effect of over 55% in size). In short, it runs like this:
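P450-Glo CYP2C9 system: proluciferin substrate with enzyme in mix containing 0.4% BSA, 10 min at room temperature, then NADPH regeneration solution added and incubated 1 h at 37C. Detection reagent stopped reaction; luminescence read after 20 min as RLU.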

A further test has as its system HACAT. Nature of the test: qHTS assay to identify novel small-molecules to repurpose for Merkel cell carcinoma treatment (AID 1296009). Also: nearly all actives have a fitted effect of over 60% in size. The conditions noted are these: MCC and control cell lines, CellTiter-Glo viability, 72 h; at 44.8 µM (top of the series) unless noted. A digest of the protocol: (§3)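 Dose-response viability screen; 72 hr exposure at 37 degree celsius; CellTiter-Glo added, 10 min room temperature, luminescence read; RLUs scaled between no-cell and DMSO wells.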

In the next test the test system is NIH3T3. Described as above. The conditions noted are these: MCC and control cell lines, CellTiter-Glo viability, 72 h; at 44.8 µM (top of the series) unless noted. A digest of the protocol: as §3
Another test concerns KB-3-1. Nature of the test: Cytotoxic Profiling of Annotated Libraries Using Quantitative High-Throughput Screening (AID 1296008). Also: nearly all actives have a fitted effect of over 60% in size. Also: potency is read from the fitted curve at half-maximal effect. The conditions noted are these: Five cell lines viability, CellTiter-Glo ATP luminescence, 48-72 h; max response: hits give low values. In short, it runs like this:
as §1

Sequence of Cytochrome P450 2C9 (Homo sapiens) (P11712 whole entry, looked up): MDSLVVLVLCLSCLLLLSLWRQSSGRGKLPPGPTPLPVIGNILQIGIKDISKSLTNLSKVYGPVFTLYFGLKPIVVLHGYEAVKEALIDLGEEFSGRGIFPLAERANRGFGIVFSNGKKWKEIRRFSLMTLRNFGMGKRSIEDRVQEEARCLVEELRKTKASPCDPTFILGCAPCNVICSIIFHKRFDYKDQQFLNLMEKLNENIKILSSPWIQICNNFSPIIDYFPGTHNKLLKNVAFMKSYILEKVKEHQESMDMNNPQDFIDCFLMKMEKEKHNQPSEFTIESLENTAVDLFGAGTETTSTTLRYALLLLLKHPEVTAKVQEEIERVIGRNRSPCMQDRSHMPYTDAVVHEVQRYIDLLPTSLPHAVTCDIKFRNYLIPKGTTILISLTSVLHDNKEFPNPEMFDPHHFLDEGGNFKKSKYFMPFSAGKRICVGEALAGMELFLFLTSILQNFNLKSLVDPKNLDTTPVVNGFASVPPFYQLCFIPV
Sequence of Cytochrome P450 2D6 (Homo sapiens) (P10635 whole entry, looked up): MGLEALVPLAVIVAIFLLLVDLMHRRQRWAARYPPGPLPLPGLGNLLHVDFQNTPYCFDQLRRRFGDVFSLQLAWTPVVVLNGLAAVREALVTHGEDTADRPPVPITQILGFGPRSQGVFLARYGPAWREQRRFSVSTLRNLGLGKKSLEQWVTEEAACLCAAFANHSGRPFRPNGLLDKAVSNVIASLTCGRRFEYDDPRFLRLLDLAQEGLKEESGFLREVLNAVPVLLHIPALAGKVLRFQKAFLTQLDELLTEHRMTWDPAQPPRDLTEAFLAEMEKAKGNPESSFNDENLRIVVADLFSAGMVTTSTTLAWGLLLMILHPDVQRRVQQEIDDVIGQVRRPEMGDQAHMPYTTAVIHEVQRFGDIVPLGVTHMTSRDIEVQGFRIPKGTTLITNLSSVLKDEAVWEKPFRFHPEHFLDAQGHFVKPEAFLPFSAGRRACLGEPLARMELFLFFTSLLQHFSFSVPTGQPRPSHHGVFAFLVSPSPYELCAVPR

Take `CN1CN(c2ccccc2)C2(CCN(CCCC(=O)c3ccc(F)cc3)CC2)C1=O`: the Potency in [1] was 23 µM (active); in test [2], 25.8 µM (active); in the test with HEK293, 14.6 µM (active). Besides, the Potency entry in the test with SKOV3 was “inactive”.

On to `CC(=O)O[C@H]1C(=O)[C@]2(C)C(O)C[C@H]3OC[C@@]3(OC(C)=O)[C@H]2[C@H](OC(=O)c2ccccc2)[C@]2(O)C[C@H](O)C(C)=C1C2(C)C` (some centres not stated), for which the Potency result (in test [3]; in test [4]; in the test with HeLa; in the test on SKOV3) was “inactive” each time.

Turning to `COc1ccc(C23CCC(=O)C=C2N(C)CC3)cc1OC` (configuration not stated), the Potency entry in test [3], in [1] and in test [2] was “inactive” throughout. For the same molecule, the max response in the test on HEK293 was -6.12%. Besides, the Potency in the test with SKOV3 is 25.1 µM (active).

For the molecule `Cc1ccc(-n2nccn2)c(C(=O)N2CCN(c3nc4cc(Cl)ccc4o3)CCC2C)c1` (configuration not stated), the Potency result (in test [4]; in the test with HeLa) was “inactive” throughout. For the same molecule, the figures for the Potency in [5], in test [6] and in test [1] were 16.9 µM (active), 1.34 µM (active) and 16.3 µM (active), respectively. Also, the molecule was classed as inactive in the test with HACAT and with NIH3T3.

In the case of `CCC1(O)CCC2C3CCC4=CC(=O)CCC4C3CCC21CC` (configuration not stated), the Potency entry (in [4]; with HeLa; with SKOV3) was “inactive” throughout. For the same molecule, the Potency in test [1] is 20.5 µM (active). In the test with KB-3-1, the max response is -10.9%. Moreover, the call with HACAT was inactive.

On to `COC[C@]12CN(C)C3C4[C@H](OC)[C@H]1C3(C(OC)C[C@H]2O)[C@H]1C[C@@]2(O)[C@H](OC(=O)c3ccccc3)[C@@H]1[C@]4(O)[C@@H](O)[C@@H]2OC` (some centres not stated), for which the Potency result in test [3], in [1] and in [2] was “inactive” throughout. The max response in the test with KB-3-1 is -0.453%.

On to `C/C=C(/C)C(=O)O[C@H]1[C@@H]2[C@H](C)C(=O)O[C@@H]2C[C@@H](C)[C@@H]2C=CC(=O)[C@]21C`, for which the Potency entry in test [4] was “inactive”. Further, the values for the Potency in test [1] and in test [2] were 12.7 µM (active) and 10.1 µM (active), respectively. For the same molecule, the max response in the test on HEK293 was -117%.

As for `COc1cccc(NCC(F)Cn2c3ccc(Br)cc3c3cc(Br)ccc32)c1` (configuration not stated), the Potency in test [3] is 14.6 µM (active); in [6], 7.56 µM (active); with HEK293, 13 µM (active); in the test with SKOV3, 14.1 µM (active). The Potency result (in test [4]; in test [5]; in the test on HeLa) was “inactive” each time.

Regarding `C[C@]12CC[C@H](OC3OC(CO)C(O)C(O)C3OC3OC(CO)C(O)C(O)C3O)C[C@@H]1CC[C@@H]1C2CC[C@]2(C)[C@@H](C3=CC(=O)OC3)CC[C@]12O` (some centres not stated), the Potency result (in test [4]; in the test on HeLa; with SKOV3) was “inactive” each time. Also, in [1], the Potency was 4.3 µM (active). Moreover, in the test on KB-3-1, the max response was 6.08%. In addition, in the test on NIH3T3, the outcome is “inactive [at 17.4 µM]”.

Turning to `COc1ccc(CC2C(=O)NC(C)C(=O)N(C)C3Cc4ccc(cc4)Oc4cc(ccc4OC4OC(CO)C(O)C(O)C4O)CC(C(=O)NC(C)C(=O)NC(CCC(=O)O)C(=O)N2C)N(C)C3=O)cc1` (configuration not stated), the activity change, negative = cytotoxicity in test [3] is -22.7% [at 9.29 µM]; with HeLa, -13.7% [at 11.6 µM]. The Potency in test [1] is 5.48 µM (active); in test [2], 4.88 µM (active). For the same molecule, the max response in the test with KB-3-1 was -29.6%. Besides, in the test on HACAT, the outcome was “inactive [at 9.27 µM]”.

In the case of `CCC(C)C1NC(=O)C2CCCN2C(=O)C(CC(C)C)OC(=O)CCNC(=O)C(C)N(C)C(=O)C(C(C)C)N(C)C1=O` (configuration not stated) (cyclo([ξLac(3-iPr)]PI[NMeV][NMeA][βAla]); configuration not given here), the values for the Potency in test [1] and in [2] were 2.71 µM (active) and 1.92 µM (active), respectively. Also, in the test on HeLa, the Potency entry is “inactive”.

In the case of `CN(CC[C@H](N)CC(=O)N[C@H]1C=C[C@@H](n2ccc(N)nc2=O)O[C@@H]1C(=O)O)C(=N)N`, the activity change, negative = inhibition in [4] was 11.2% [at 19.1 µM]. The activity change, negative = viability loss in test [1] was -2.6% [at 9.23 µM]. In addition, the activity change, negative = cell killing in test [2] is 0.799% [at 9.23 µM]. Moreover, the molecule was called inactive with HEK293. In the test on HACAT, the outcome is “inactive [at 9.27 µM]”. Further, the activity change, negative = cytotoxicity in the test on HeLa was 9.86% [at 11.6 µM].

Consider `CC(=O)OC[C@]12C[C@H](OC(C)=O)C(C)=C[C@H]1O[C@@H]1[C@H](O)[C@@H](O)[C@@]2(C)[C@]12CO2`, for which the Potency is 0.904 µM (active) in test [3], 0.101 µM (active) in test [1], 0.0898 µM (active) in test [2] and 0.18 µM (active) with KB-3-1. Besides, in [4], the Potency entry was “inactive”.

For the origin of these results see PubChem BioAssay (NCATS).
